Source: PubChem BioAssay (Broad Institute)
This is a sample that favours compounds with a hit; in the whole collection about 2.2% have one here.
Shn3 inh set2 – inhibitors of Schnurri-3 3'UTR reporter in osteoblasts; 360,000 tested, 0.52% active; inhibition, % at 12.5 µM; Clone20 osteoblast Shn3 3'UTR firefly luciferase, 24 h;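 active = mean inhibition of at least 75% with every replicate also reaching 75%; inconclusive = mean inhibition at least 75% but some replicate below; inactive = mean inhibition below 75%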;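 also: 0% = median of neutral control wells and 100% = pilot-screen positive control compound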
PfHsp90 yeast 2 – inhibits growth of yeast expressing Plasmodium falciparum Hsp90; 310,000 tested, 0.32% active; S. cerevisiae expressing PfHsp90, BacTiter-Glo ATP, 48 h; yeast lacking PDR1 and PDR3 efflux regulators; inhibition, % at 9.4 µM;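 active = every replicate shows inhibition above about 80%, whatever the replicate mean, limit read from the data; inconclusive = mean inhibition reaches the set limit but some replicate falls short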;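 also: 0% = DMSO neutral controls and 100% = 20 µM radicicol positive controls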
Calb FLC – affects C. albicans growth with fluconazole; C. albicans CaCi-2 (fluconazole-resistant clinical isolate) + fluconazole, Alamar Blue growth, 48 h; growth inhibition, % (test concentration not listed); 300,000 tested, 0.57% active; AID 1979;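 active = growth inhibition above about 58% in most replicates, limit read from the data, passing the limit was not always enough; inconclusive = exactly half the replicates above a set limit; inactive = most replicates below a set limit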;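 also: all wells also contain fluconazole at 8 µg/ml as a sub-toxic cotreatment; 0% = median of DMSO wells and 100% = median of geldanamycin control wells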
CSC inhib – blocks cancer stem cells; cancer stem cell-like cells viability, luminescence; inhibition, % at 7.5 µM; 300,000 tested, 1.1% active; AID 2717; in the data active = inhibition above about 75%; inconclusive = no clear call, values can overlap the other calls; tested in HMLE shEcad cells
Beta apoptosis – beta cell apoptosis inhibition | protection from apoptosis, % (test concentration not listed) | INS-1E cytokine-induced death, ATP luminescence, 48 h; percent of positive-control rescue, neutral wells zero | 300,000 tested, 0.8% active;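 active = Every replicate reaches about 75%, or at least half do and their mean reaches it too, limit read from the data; inconclusive = At least half of replicates reach the limit but their mean does not; inactive = Under half of replicates reach the limit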;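 also: 0% = cytokine-treated negative control wells and 100% = positive control rescue; higher means more ATP so stronger rescue from cytokine killing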
* = called active by the depositor.

`CCCCCCCCCc1nc2sc3c(c2c(=O)n1NC(=O)c1ccc([N+](=O)[O-])cc1)CC(C)(C)OC3` gave Shn3 inh set2 6.2, PfHsp90 yeast 2 -23.3, Calb FLC 3.3, CSC inhib -21.0 and Beta apoptosis -0.1.
`Cc1cccc(CC(=O)N2CCC(N3CCC(C(=O)N4CCOCC4)CC3)CC2)c1` gave Shn3 inh set2 4.8, PfHsp90 yeast 2 3.3, Calb FLC -5.0, CSC inhib -13.3 and Beta apoptosis -12.6.
`CCc1sc(C(=O)Nc2nc(-c3ccccn3)cs2)cc1C` gave Shn3 inh set2 18.4, PfHsp90 yeast 2 106.8*, CSC inhib 48.6 and Beta apoptosis 37.0.
`CC(NC(=O)Nc1ccccc1F)C(C)(C)C` (stereo not given) gave Shn3 inh set2 9.9, PfHsp90 yeast 2 8.6, Calb FLC 58.4*, CSC inhib 0.1 and Beta apoptosis -9.2.
Screening NC1=NC[C@H](Cc2ccc(O)cc2)N1CCc1cc(C(F)(F)F)cc(C(F)(F)F)c1 returned Shn3 inh set2 12.7, PfHsp90 yeast 2 inconclusive, Calb FLC -24.0, CSC inhib -26.9 and Beta apoptosis 7.8.
For C(=C\c1ccccc1)/CN1CCN(C(c2ccccc2)c2ccccc2)CC1 the results were Shn3 inh set2 28.2 and PfHsp90 yeast 2 9.6.
CCCCNc1c(-c2ccc(OC)c(SC3CCCCC3)c2)nc2ccc(C)cn12 was read as Shn3 inh set2 96.0* and PfHsp90 yeast 2 -1.3.
Screening COc1cccc2c1C(=O)c1c(O)c3c(c(O)c1C2=O)C[C@@](O)(C(=O)CO)C[C@@H]3O[C@H]1C[C@H](N)[C@@H](O)[C@H](C)O1 returned Shn3 inh set2 82.8, PfHsp90 yeast 2 -29.8, CSC inhib 51.0 and Beta apoptosis 39.1.
`C#CCOCCOCCOCCNc1nc(N2CCN(C(=O)CCCCCCCCCCNC(=O)[C@H]([C@@H](C)CC)n3cc(CCCCN=C(N)N)nn3)CC2)nc(N2CCN(C(=O)CCCCCCCCCCNC(=O)[C@H](CCCCN)n3cc(C[C@@H](C)CC)nn3)CC2)n1` gave CSC inhib 102.4* and Beta apoptosis 98.3*.
`CCOC1=C2[C@@H](CN(S(=O)(=O)c3ccc(C)cc3)[C@H]2c2cccc3ccccc23)[C@H]2C(=O)N(C3CCCCC3)C(=O)[C@H]2C1` gave Shn3 inh set2 48.5.
`CC(C)c1c(O)ccc2c1CC[C@H]1C(C)(C)CCC[C@]21C` gave Shn3 inh set2 44.4 and PfHsp90 yeast 2 112.8*.
For COc1ccc(OC)c(C(=O)/C=C/c2ccccc2C(F)(F)F)c1 the results were Shn3 inh set2 -3.2, PfHsp90 yeast 2 8.8, Calb FLC 10.0, CSC inhib 99.4* and Beta apoptosis -6.1.
Screening NC1=NC[C@@H](CC2CCCCC2)N1CCc1cc(C(F)(F)F)cc(C(F)(F)F)c1 returned Shn3 inh set2 97.3*, PfHsp90 yeast 2 -3.3, CSC inhib 139.1* and Beta apoptosis 108.9*.
For CC1=NOC(=O)/C1=C\c1ccc(-c2ccccc2Br)o1 the results were Shn3 inh set2 90.5*, PfHsp90 yeast 2 -28.1 and Calb FLC -1.1.
Screening O=C(CCl)Nc1cn(-c2ccccc2)nc1-c1ccc(F)cc1 returned Shn3 inh set2 96.1*, Calb FLC -8.7, CSC inhib 7.2 and Beta apoptosis -8.7.
For COc1ccc(OC(=O)N2CCOCC2)cc1 the results were Shn3 inh set2 -25.5, PfHsp90 yeast 2 10.0, Calb FLC -6.9, CSC inhib -15.3 and Beta apoptosis -0.7.
CC1CCN(Cc2c(C(=O)N/N=C/c3cc(Cl)ccc3O)nnn2-c2nonc2N)CC1 was read as Shn3 inh set2 90.1*, PfHsp90 yeast 2 -10.6, Calb FLC inconclusive and Beta apoptosis 88.4*.
For CCCCCCSc1ccc(-c2nc3ccc(C)cn3c2NCc2ccccc2)cc1 the results were Shn3 inh set2 50.7, PfHsp90 yeast 2 6.2, Calb FLC -10.2 and CSC inhib 9.4.
O=C(CN(c1cccc(C(F)(F)F)c1)S(=O)(=O)c1ccc(Cl)c([N+](=O)[O-])c1)NCc1ccc(F)cc1 was read as Shn3 inh set2 -12.7, PfHsp90 yeast 2 -2.1, Calb FLC -2.3, CSC inhib 185.5* and Beta apoptosis 1.1.
Screening COc1ccc(NS(=O)(=O)c2ccc(C)cc2)c([N+](=O)[O-])c1 returned Shn3 inh set2 -4.2, PfHsp90 yeast 2 -22.0, Calb FLC 22.4, CSC inhib 12.9 and Beta apoptosis -6.3.
For CN1C(=O)/C(=C/c2coc3ccc(O)cc3c2=O)SC1=S the results were Shn3 inh set2 11.9, PfHsp90 yeast 2 10.3, Calb FLC 2.9, CSC inhib 31.6 and Beta apoptosis -7.3.
For CCN(CC(=O)NCc1cccs1)C(=O)CCCOc1ccc(C(C)(C)C)cc1 the results were Shn3 inh set2 35.8, PfHsp90 yeast 2 29.9 and Beta apoptosis 0.3.
For O=C(O)/C=C/c1ccc([N+](=O)[O-])o1 the results were Shn3 inh set2 -15.0, PfHsp90 yeast 2 10.2, Calb FLC 11.9, CSC inhib -23.6 and Beta apoptosis 3.5.
For O=C(CNc1cccc2ccccc12)N/N=C/c1ccc[nH]1 the results were Shn3 inh set2 -0.4, PfHsp90 yeast 2 13.7, Calb FLC -0.2, CSC inhib 35.4 and Beta apoptosis 7.4.
For COc1ccc(C2/C=C\CN(C(=O)C3CC3)[C@H](Cc3ccccc3)C(=O)N2Cc2ccc(F)cc2)cc1 (stereo not given in full) the results were Shn3 inh set2 9.7, PfHsp90 yeast 2 -2.0, Calb FLC 17.2, CSC inhib 0.4 and Beta apoptosis 86.0*.
For COc1ccc(-c2cc(=O)oc3c(O)c(O)ccc23)cc1 the results were Shn3 inh set2 -0.4, PfHsp90 yeast 2 -10.4, Calb FLC 30.3, CSC inhib 63.4 and Beta apoptosis 0.2.
CCn1cc(C(=O)O)c(=O)c2cc(F)c(N3CCN(C(=S)Nc4ccccc4OC)CC3)cc21 was read as Shn3 inh set2 -38.6, PfHsp90 yeast 2 -6.6, Calb FLC -27.9, CSC inhib -10.3 and Beta apoptosis 6.3.
COC(=O)C[C@](O)(CCCC(C)(C)O)C(=O)O[C@@H]1C(OC)=C[C@]23CCCN2CCc2cc4c(cc2[C@H]13)OCO4 was read as CSC inhib 98.3* and Beta apoptosis 77.9*.
COc1cc(C(=O)OCC(=O)c2cc(C)n(CC3CCCO3)c2C)ccc1OCC(=O)N1CCOCC1 (stereo not given) was read as Shn3 inh set2 14.1, PfHsp90 yeast 2 1.7, Calb FLC 3.1, CSC inhib -7.4 and Beta apoptosis -3.4.
COc1ccc(-n2c(Cc3cccn3C)nnc2SCC(=O)Nc2cccc(NC(C)=O)c2)cc1 was read as Shn3 inh set2 -32.3, PfHsp90 yeast 2 -18.5, Calb FLC 8.7, CSC inhib -10.8 and Beta apoptosis -3.8.
`CC(C)(C)OC(=O)NCC(=O)Oc1cc2oc(=O)cc(-c3ccccc3)c2cc1Cl` gave Shn3 inh set2 1.0, PfHsp90 yeast 2 -60.9, Calb FLC 49.9, CSC inhib -12.5 and Beta apoptosis -6.2.
For CC[n+]1c(/C=C2/C=C(C)CC(C)C2)sc2ccccc21 (stereo not given) the results were Shn3 inh set2 77.7, PfHsp90 yeast 2 -1.7, Calb FLC 7.0, CSC inhib 11.4 and Beta apoptosis 19.3.
C[C@H]1[C@H](C)CC[C@]2(C(=O)O)CC[C@]3(C)C(=CC[C@@H]4[C@@]5(C)C[C@@H](O)[C@H](O)C(C)(C)[C@@H]5CC[C@]43C)[C@H]12 was read as Shn3 inh set2 0.8, PfHsp90 yeast 2 -9.1, Calb FLC -0.4, CSC inhib 94.7* and Beta apoptosis 2.4.
Screening O=C(Nc1ccc(Cl)cc1)c1cc2c(cc1O)[nH]c1ccccc12 returned Shn3 inh set2 -20.8, PfHsp90 yeast 2 5.7, Calb FLC -3.3, CSC inhib 115.6* and Beta apoptosis 38.7.
CN(C)S(=O)(=O)c1cccc(CSCc2cccc(S(=O)(=O)N(C)C)c2)c1 was read as Shn3 inh set2 76.6, PfHsp90 yeast 2 -14.3, Calb FLC -7.8, CSC inhib 9.2 and Beta apoptosis 107.6*.
